The source of these data is the supplement of paper PMC6411743.

± gives the standard deviation of the averaged measurements. Of roughly 6,200 targets only a part is listed; those with the largest changes were picked by preference.

Test in all cases: NP40-soluble protein abundance relative to vehicle (solubility fold change) (ratio); higher = more soluble protein in presence of AMP-PNP
For one assay, the target named is T1, D6R9V8|Q9UKY7 (UniProt Q9UKY7).
T1 sequence (whole entry): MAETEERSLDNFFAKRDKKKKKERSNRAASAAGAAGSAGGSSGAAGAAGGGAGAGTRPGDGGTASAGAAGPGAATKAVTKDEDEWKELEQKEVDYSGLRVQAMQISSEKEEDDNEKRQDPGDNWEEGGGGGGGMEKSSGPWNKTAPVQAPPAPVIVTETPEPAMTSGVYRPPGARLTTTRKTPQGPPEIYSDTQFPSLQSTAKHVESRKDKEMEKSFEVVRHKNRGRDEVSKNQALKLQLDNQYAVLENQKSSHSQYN
In short, it runs like this: (§1)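 Eight concentrations, 0.1 to 10 mM, were tested on Jurkat crude lysate for 10 min at room temperature and then 3 min at 37 °C, in three independent experiments. The lysate was solubilised with 0.8% NP40 and benzonase, ultracentrifuged, and the supernatant TMT-labelled for LC-MS/MS. Each value is the fold change against the detergent-processed vehicle in its own replicate, from vsn-normalised intensities.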

A further assay concerns the target T2, E9PNW4|E9PR17|P13987 (UniProt P13987).
T2 sequence (whole entry): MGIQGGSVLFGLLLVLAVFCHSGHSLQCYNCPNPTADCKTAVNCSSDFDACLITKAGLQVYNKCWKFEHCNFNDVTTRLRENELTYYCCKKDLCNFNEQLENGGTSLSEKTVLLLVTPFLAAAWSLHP
The procedure, abridged:
as §1

In another assay the target is T3, UniProt O43861|O43861-2.
T3 sequence (whole entry): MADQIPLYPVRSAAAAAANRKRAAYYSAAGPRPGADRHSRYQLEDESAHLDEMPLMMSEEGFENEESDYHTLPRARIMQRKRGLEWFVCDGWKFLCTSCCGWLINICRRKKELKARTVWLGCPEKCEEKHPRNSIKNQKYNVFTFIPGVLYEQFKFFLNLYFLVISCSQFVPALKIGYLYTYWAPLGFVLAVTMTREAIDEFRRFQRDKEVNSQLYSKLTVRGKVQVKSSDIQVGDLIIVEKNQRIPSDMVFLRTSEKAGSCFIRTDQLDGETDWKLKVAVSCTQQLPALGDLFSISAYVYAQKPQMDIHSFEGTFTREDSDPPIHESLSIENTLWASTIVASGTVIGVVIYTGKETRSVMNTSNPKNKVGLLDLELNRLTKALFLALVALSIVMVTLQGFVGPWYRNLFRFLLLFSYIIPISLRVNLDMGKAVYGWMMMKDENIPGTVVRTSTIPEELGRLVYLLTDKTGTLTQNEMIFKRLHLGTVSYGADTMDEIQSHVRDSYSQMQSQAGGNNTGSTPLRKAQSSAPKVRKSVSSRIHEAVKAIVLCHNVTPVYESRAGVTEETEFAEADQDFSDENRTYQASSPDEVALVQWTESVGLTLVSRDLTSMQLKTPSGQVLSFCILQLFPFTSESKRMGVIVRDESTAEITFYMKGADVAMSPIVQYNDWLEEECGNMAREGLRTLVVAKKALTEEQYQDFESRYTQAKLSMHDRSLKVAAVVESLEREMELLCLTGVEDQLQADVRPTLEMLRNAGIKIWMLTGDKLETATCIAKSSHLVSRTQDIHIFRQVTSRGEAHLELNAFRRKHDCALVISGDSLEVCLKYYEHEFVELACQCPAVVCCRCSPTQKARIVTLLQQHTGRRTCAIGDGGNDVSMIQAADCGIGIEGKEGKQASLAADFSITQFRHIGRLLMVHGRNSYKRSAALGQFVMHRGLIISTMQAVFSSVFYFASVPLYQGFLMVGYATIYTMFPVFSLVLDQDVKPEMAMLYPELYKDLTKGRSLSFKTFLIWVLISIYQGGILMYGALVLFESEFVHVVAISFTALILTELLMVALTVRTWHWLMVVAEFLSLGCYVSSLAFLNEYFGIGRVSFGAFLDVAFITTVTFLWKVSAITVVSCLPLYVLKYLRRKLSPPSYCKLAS
The procedure, abridged: as §1

In the next assay the target is T4, ZW10 (UniProt O43264).
T4 sequence (whole entry): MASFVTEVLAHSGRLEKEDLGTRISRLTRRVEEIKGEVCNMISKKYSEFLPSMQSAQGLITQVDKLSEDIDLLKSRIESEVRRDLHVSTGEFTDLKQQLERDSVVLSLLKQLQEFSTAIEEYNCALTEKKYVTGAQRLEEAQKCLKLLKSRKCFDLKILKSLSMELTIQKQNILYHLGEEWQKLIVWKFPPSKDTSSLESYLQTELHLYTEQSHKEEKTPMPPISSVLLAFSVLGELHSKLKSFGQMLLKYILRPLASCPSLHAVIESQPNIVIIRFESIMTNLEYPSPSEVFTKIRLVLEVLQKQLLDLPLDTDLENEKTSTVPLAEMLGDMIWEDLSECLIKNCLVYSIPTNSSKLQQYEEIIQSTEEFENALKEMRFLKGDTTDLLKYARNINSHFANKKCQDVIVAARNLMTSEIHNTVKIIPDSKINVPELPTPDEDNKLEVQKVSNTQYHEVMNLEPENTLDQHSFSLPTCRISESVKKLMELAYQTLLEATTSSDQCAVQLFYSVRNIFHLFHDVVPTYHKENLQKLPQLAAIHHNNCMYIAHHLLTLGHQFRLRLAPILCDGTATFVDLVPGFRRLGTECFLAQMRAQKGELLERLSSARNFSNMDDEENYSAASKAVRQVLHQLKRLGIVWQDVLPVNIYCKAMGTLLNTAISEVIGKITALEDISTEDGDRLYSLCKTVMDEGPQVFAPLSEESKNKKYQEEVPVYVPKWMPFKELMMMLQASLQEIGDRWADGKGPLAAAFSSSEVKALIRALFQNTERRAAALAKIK
The procedure, abridged: as §1

For the compound `Nc1ncnc2c1ncn2[C@@H]1O[C@H](COP(=O)(O)OP(=O)(O)NP(=O)(O)O)[C@@H](O)[C@H]1O` [adenylyl imidodiphosphate], the NP40-soluble protein abundance is 1.03 ± 0.021 in the assay with D6R9V8|Q9UKY7 (concentration: 1mM); 1.09 ± 0.089 with D6R9V8|Q9UKY7 (concentration: 2mM); 1.03 ± 0.034 with D6R9V8|Q9UKY7 (concentration: 4mM); 1.04 ± 0.034 with D6R9V8|Q9UKY7 (concentration: 6mM); 0.993 ± 0.028 with D6R9V8|Q9UKY7 (concentration: 8mM); 1.05 ± 0.07 with D6R9V8|Q9UKY7 (concentration: 10mM). For the same compound, the NP40-soluble protein abundance in the assay with E9PNW4|E9PR17|P13987 (concentration: 1mM) is 1.05 ± 0.053; with E9PNW4|E9PR17|P13987 (concentration: 2mM) it was 1.11 ± 0.13; with E9PNW4|E9PR17|P13987 (concentration: 4mM) it was 1.03 ± 0.049; in the assay with E9PNW4|E9PR17|P13987 (concentration: 6mM), 1.07 ± 0.051; in the assay with E9PNW4|E9PR17|P13987 (concentration: 8mM), 1.1 ± 0.015; in the assay with E9PNW4|E9PR17|P13987 (concentration: 10mM), 1.06 ± 0.03. Further, the NP40-soluble protein abundance with UniProt O43861|O43861-2 (concentration: 1mM) was 1.01 ± 0.022; in the assay with UniProt O43861|O43861-2 (concentration: 2mM), 1 ± 0.012; in the assay with UniProt O43861|O43861-2 (concentration: 4mM), 1.01 ± 0.025; with UniProt O43861|O43861-2 (concentration: 6mM), 0.986 ± 0.013; in the assay with UniProt O43861|O43861-2 (concentration: 8mM), 1 ± 0.041; with UniProt O43861|O43861-2 (concentration: 10mM), 1.024 ± 0.0049. Further, the NP40-soluble protein abundance in the assay with ZW10 (concentration: 1mM) came out at 0.994 ± 0.031; in the assay with ZW10 (concentration: 2mM), 0.974 ± 0.043; in the assay with ZW10 (concentration: 4mM), 0.977 ± 0.047; with ZW10 (concentration: 6mM) it was 0.936 ± 0.064; with ZW10 (concentration: 8mM) it was 0.919 ± 0.081; with ZW10 (concentration: 10mM) it was 0.941 ± 0.07.
